Screening results (PubChem BioAssay)
AHR act = activates the human aryl hydrocarbon receptor; actives 2.5% (n = 320,000); P35869; AHR-responsive luciferase reporter cells, luminescence; activation, % at 5 µM; AID 2796; in the data active means activation above about 47%;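 further: 0% = vehicle wells and 100% = reference agonist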
Target sequence (P35869 whole entry, looked up): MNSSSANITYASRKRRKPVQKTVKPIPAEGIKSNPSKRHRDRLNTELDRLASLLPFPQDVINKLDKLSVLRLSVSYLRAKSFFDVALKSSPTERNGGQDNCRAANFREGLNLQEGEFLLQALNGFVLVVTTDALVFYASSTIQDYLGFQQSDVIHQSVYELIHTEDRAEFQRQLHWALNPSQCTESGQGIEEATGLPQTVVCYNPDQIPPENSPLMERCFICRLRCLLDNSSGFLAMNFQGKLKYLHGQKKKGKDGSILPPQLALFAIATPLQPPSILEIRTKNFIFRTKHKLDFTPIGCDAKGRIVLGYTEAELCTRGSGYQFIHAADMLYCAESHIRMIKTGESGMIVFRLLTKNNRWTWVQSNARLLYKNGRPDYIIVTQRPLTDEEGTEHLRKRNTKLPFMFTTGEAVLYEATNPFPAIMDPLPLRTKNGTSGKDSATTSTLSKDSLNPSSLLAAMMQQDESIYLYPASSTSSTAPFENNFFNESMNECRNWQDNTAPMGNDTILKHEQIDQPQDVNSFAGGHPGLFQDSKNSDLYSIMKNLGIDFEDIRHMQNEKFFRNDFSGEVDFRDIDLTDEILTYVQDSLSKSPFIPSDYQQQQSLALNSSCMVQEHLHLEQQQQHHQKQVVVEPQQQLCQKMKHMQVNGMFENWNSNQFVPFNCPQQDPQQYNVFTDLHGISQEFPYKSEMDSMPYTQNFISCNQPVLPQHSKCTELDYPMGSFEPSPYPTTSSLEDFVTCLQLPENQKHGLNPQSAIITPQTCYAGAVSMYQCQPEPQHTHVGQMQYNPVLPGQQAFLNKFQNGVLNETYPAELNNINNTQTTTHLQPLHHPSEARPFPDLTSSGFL
FXN GAA850 act = activators of GAA850 frataxin (FXN) promoter; actives 0.56% (n = 360,000); HEK293 lucGAA850 FXN promoter luciferase reporter, 24 h; percent of 10 µM SAHA response; activation, % at 6 µM;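 active means activation above the average of all compounds screened plus 3 SD, cutoff fixed separately per campaign, cut at about 7.5% in these data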;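 further: 0% = DMSO wells and 100% = 10 µM SAHA wells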
HSF1 activator = increases HSF-1 driven luciferase reporter signal; AID 504408; activation, % at 9 µM; actives 1.7% (n = 300,000); NIH3T3-HGL HSF-1 luciferase reporter, MG132, 8 h; 100% = twice DMSO control signal;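 active means mean replicate activation of at least 50% with a set share of replicates each reaching 50%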;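 further: 0% = median of the neutral control wells and 100% = twice that signal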
HSF1 inhib = HSF1 inhibition | NIH3T3-HGL HSE-luciferase, MG132-induced, luminescence 8 h; active compounds read low | activity change, negative = inhibition, % at 7.5 µM (by protocol) | actives 0.77% (n = 300,000) | AID 2098;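 active means more than half of replicate wells show activity change below -50%, luminescence cut by over half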;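 further: luciferase reports HSF-1 transcriptional activity via heat shock element; 0% = median of DMSO wells and -100% = zero luminescence signal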
GAA30 FXN cntr = counter-screen for GAA850 frataxin promoter activators: GAA30 promoter activation | AID 588350 | actives 66% (n = 1,900) | HEK293 lucGAA30 FXN promoter luciferase, 24 h; DMSO = 0%, 5 µM ipriflavone = 100% | shares compounds with FXN GAA850 act | activation, % at 6 µM;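 active means mean activation above the mean of solvent-only control wells plus 3 SD, cut at about 22% in these data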;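 further: counterscreen of GAA850 promoter hits where activity marks nonselective or luminescence artifacts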
FXN GAA850 conf = GAA850 FXN promoter activation confirmation; AID 588351; activation, % at 6 µM; actives 86% (n = 1,900); HEK293 lucGAA850 FXN promoter luciferase reporter, 24 h; 100% = activation by SAHA; shares compounds with FXN GAA850 act;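 active means mean activation above a set limit taken from the primary screen, cut at about 8% in these data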;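 further: 0% = DMSO wells and 100% = 10 µM SAHA wells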
The depositor's hits bear a star; x = not tested or not shown. This is a sample that favours compounds with a hit; in the whole collection about 4.6% have one here.

SMILES	AHR act	FXN GAA850 act	HSF1 activator	HSF1 inhib	GAA30 FXN cntr	FXN GAA850 conf
COc1cc(OC)c(OC)cc1C=Cc1ccc2ccccc2n1	x	8.9*	x	x	66.9*	29.7*
CC1CCCC(C)N1CCCNC(=O)c1ccc2c(c1)NC(=O)c1ccccc1S2 (stereo unspecified)	0	6	-9	-4	x	x
O=[N+]([O-])c1ccc2c(c1)/C(=N\O)c1ccccc1-2	-5	-2	2	9	x	x
Cc1ccc(Cn2ncc(Cl)c(Cl)c2=O)cc1	2	2	37	26	x	x
Cc1ccc2nc(SCC(=O)NCc3ccco3)c(C#N)cc2c1	5	8.3*	-2	-9	80*	27*
Cn1cc(C2=C(c3ccc(Cl)cc3Cl)C(=O)NC2=O)c2ccccc21	26	12*	12	13	10	9.2*
COc1ncnc2sc(-c3ccccc3)cc12	6	9.0*	38	26	106*	37*
O=C1C=CC(O)C2(CO)OC12 (stereo unspecified)	x	12*	x	x	-1	12*
Cc1ccc(N(C(=O)Cc2cccs2)C(C(=O)NC2CCCCC2)c2ccccn2)cc1C (stereo unspecified)	-2	13*	17	11	2	11*
CCC(C)N(CCNC(=O)c1ccc2c(c1)NC(=O)c1ccccc1S2)C1CCCCC1 (stereo unspecified)	-2	11*	1	-8	18	11*
COc1ccc2c(c1)Cc1sc(NC(C)=O)nc1-2	-5	8.2*	6	-3	111*	32*
O=C1OC(/C(=C\Nc2ccc(F)cc2F)[N+](=O)[O-])c2ccccc21 (stereo unspecified)	0	4	16	8	x	x
O=C(Nc1cc2c(cc1Cl)OCCCO2)c1ccccc1	-2	8.8*	34	6	107*	41*
O=C1CCCN1CCCNc1ncnc2c1cnn2-c1ccc(Cl)cc1	7	15*	3	8	76*	33*
CN(C)c1ncnc2sc(-c3ccccc3)cc12	25	9.0*	1	-4	46*	18*
CC(=O)c1ccc(N(C(=O)Cc2c[nH]c3ccccc23)C(C(=O)NC2CCCCC2)c2cccs2)cc1 (stereo unspecified)	24	-5	32	2	x	x
CN(Cc1ccccc1)c1nc(N)c([N+](=O)[O-])c(NCc2ccccc2)n1	2	7.7*	67*	54	35*	12*
O=C(NC1CCCCC1)C(c1cccs1)N(C(=O)Cc1c[nH]c2ccccc12)c1ccc(F)cc1 (stereo unspecified)	1	10*	51*	39	13	6
Cc1ccc(C23CC4CC(CC(CN)(C4)C2)C3)cc1	x	2	14	3	x	x
N#C/C(=C/c1ccco1)c1nc2ccccc2s1	30	7.7*	100*	44	142*	45*
CC[C@H](C)[C@H](NS(=O)(=O)c1ccc(C)cc1)C(=O)N1CCC(C(=O)N[C@@H](C)C(=O)O)CC1	2	1	-9	-2	x	x
O=C(O)c1ccc2c(c1)ncn2C1CCCC1	0	1	28	1	x	x
Cc1cccc(C(=O)Nc2ccc(C(=O)/C=C/c3ccncc3)cc2)c1	5	17*	92*	75	16	27*
COc1ccc(CNC(=O)Cn2nc(C(F)(F)F)c3c2CCC3)cc1	2	2	7	-3	x	x
C/C(=N\NC(=O)COc1ccc(C(C)(C)C)cc1)c1ccccc1	8	3	10	5	x	x
SMILES	AHR act	FXN GAA850 act	HSF1 activator	HSF1 inhib	GAA30 FXN cntr	FXN GAA850 conf
N#Cc1ccc(NC(=O)CSc2n[nH]c(=O)n2C2CC2)cc1	0	-1	x	x	x	x
Cc1cccc(N(C(=O)Cc2cccs2)C(C(=O)NC2CCCC2)c2ccncc2)c1 (stereo unspecified)	0	3	24	32	x	x
FC(F)(F)c1cccc(NCc2cn3cccnc3n2)c1	23	0	17	-5	x	x
O=C1OC(/C(=C\Nc2cc(Cl)ccc2O)[N+](=O)[O-])c2ccccc21 (stereo unspecified)	45	12*	-5	12	51*	5
C=CCSc1nnc(-c2nnc(SCC=C)n2CC)n1CC	7	-3	-2	-2	x	x
CCc1ccc(C(=O)Cn2ncc(Cl)c(Cl)c2=O)cc1	2	8.5*	-80	-80*	15	15*
O=C(CSc1ccc2nnc(-c3cccc(F)c3)n2n1)NCC1CCCO1 (stereo unspecified)	-2	0	-41	-20	x	x
O=C(Cn1ncc(Cl)c(Cl)c1=O)N1CCOCC1	2	9.3*	15	24	11	7
COc1cc(-c2nnc3sc(C4CCCCC4)nn23)cc(OC)c1OC	1	7	-2	1	x	x
COc1ccc(-n2c(=S)[nH]c3cc(C(=O)Nc4ccc(OC)c(OC)c4)ccc3c2=O)cc1	5	11*	-8	1	8	6
Nc1cc2c(cc1Cl)-c1ccc([N+](=O)[O-])cc1C2=NO	x	9.5*	x	x	75*	40*
CSC1=C(C#N)C(c2ccccc2C)C(C#N)=C(N)N1 (stereo unspecified)	1	11*	x	x	25*	15*
Cc1ccc2cc(C#N)c(SCC(=O)NCc3ccco3)nc2c1	18	0	3	-1	x	x
COc1ccc(C(=O)Cn2cnc3ccccc3c2=O)c(OC)c1	x	7.7*	20	0	57*	24*
CN(C)C(=O)COc1ncnc2sc(-c3ccccc3)cc12	10	5	18	-4	x	x
CSC1=C(C#N)C(c2ccccc2Cl)C2=C(N1)c1ccccc1C2=O (stereo unspecified)	3	1	27	3	x	x
CC1(C)Cc2c(sc3nnn(Cc4ccccc4)c(=O)c23)CO1	-1	0	9	-3	x	x
S=C(Nc1ccc2nsnc2c1)N1CCCC1	3	8.3*	75*	41	29*	12*
O=C(N/N=C/c1cccc([N+](=O)[O-])c1)c1ccc2c(c1)OCCO2	12	8.9*	3	5	119*	37*
CCC(C)[C@H](NS(=O)(=O)c1ccc(C)cc1)C(=O)N1CCC(C(=O)N2CCC(C(N)=O)CC2)CC1 (stereo partly specified)	-1	19*	11	-1	22	6
Oc1ccccc1N=Nc1ccccc1O	x	-10	-6	-5	x	x
C=CCn1nnc2sc3c(c2c1=O)CCC(C)C3 (stereo unspecified)	-2	8.7*	3	1	71*	30*
Cc1cccc(-n2ncc3c(NCCCN4CCCC4=O)ncnc32)c1	25	1	0	-6	x	x
COc1cc(OC)c(-c2nn3c(C4CCCCC4)nnc3s2)cc1OC	3	13*	-6	2	-10	12*
